Experiment [1] can be described thus: Human pregnane X receptor (PXR) small molecule agonists, qHTS cell viability counter screen (AID 1346977). Further: nearly all actives have a fitted effect of over 50% in size. Further: potency means the concentration at half of the fitted maximal effect. In outline: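 HepG2 cells stably carrying the PXR-Luc reporter are cultured with 5% charcoal-stripped FBS and treated with compounds for 24hr. CellTiter-Fluor is added at 23hr and fluorescence is read after 1hr.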
In general terms: In qHTS, concentration-response curves come from the screen itself.

A short description of experiment [2]: Caspase-3/7 induction in HepG2 cells by small molecules, qHTS assay (AID 1346978). Further: nearly all actives have a fitted effect of over 15% in size. Further: potency means the concentration at half of the fitted maximal effect. In outline: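 Caspase-3/7 induction was measured by Caspase-Glo 3/7 luminescence (30 min, room temperature) after a 17 hr compound exposure of wild-type HepG2 cells seeded at 2,000 per well and pre-incubated 5 hr.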
Experiment [3] in a line: Caspase-3/7 induction in CHO-K1 cells by small molecules, qHTS cell viability counter screen (AID 1346979). Further: nearly all actives have a fitted effect of over 35% in size. Further: potency means the concentration at half of the fitted maximal effect. The procedure, abridged: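 Seeding: 1,500 CHO-K1 cells/well. Rest: 5hr, 37C. Treatment: compounds in DMSO, 16hr. Read: CellTiter-Fluor, 1hr, fluorescence.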
The nature of experiment [4]: Caspase-3/7 induction in CHO-K1 cells by small molecules, qHTS assay (AID 1346980). Further: nearly all actives have a fitted effect of over 15% in size. The procedure, abridged:
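Luminescent Caspase-Glo 3/7 read (30min, room temperature) quantified apoptosis induction. Cells were wild-type CHO-K1, treated with compound for 17hr at 37 C and 5% CO2.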

Experiment [5] is described as follows: Caspase-3/7 induction in HepG2 cells by small molecules, qHTS cell viability counter screen (AID 1346981). Further: nearly all actives have a fitted effect of over 30% in size. Further: potency means the concentration at half of the fitted maximal effect. In outline:
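HepG2, WT, 2,000 cells/well; 5 hr pre-incubation 37 C/5% CO2; compound pin-transferred from DMSO; 16 hr exposure; CellTiter-Fluor, 1 hr; fluorescence read.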

Experiment [6] has as its target Nuclear receptor subfamily 1 group I member 2 (Homo sapiens) (UniProt O75469). The experiment can be described thus: Human pregnane X receptor (PXR) small molecule agonists, qHTS assay (AID 1346982). Further: nearly all actives have a fitted effect of over 35% in size. Further: potency means the concentration at half of the fitted maximal effect. The procedure, abridged: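 Luciferase signal from ONE-Glo (30 min, room temperature) measured activation of hPXR-driven CYP3A4 reporter expression in PXR-Luc HepG2 cells treated with compounds for 24 hr at 37 C.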

Experiment [7] has as its target Nuclear receptor subfamily 1 group I member 2 (Rattus norvegicus) (UniProt Q9R1A7). Kind of experiment: Rat pregnane X receptor (rPXR) activation by small molecules, qHTS assay (AID 1346983). Further: nearly all actives have a fitted effect of over 20% in size. As to conditions: rPXR luciferase reporter cells, One-Glo luminescence, 24 h; stronger effect = higher value. In outline: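 Luminescent readout (One-Glo luciferase, 30 min room temperature) followed 24 hr compound treatment at 37 C of rPXR cells plated 2,000 per well and preincubated 5hr; qHTS format with compounds delivered in DMSO.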

Experiment [8] addresses Nuclear receptor subfamily 1 group I member 2 (Homo sapiens) (UniProt O75469). The experiment can be described thus: CYP3A4 induction through human pregnane X receptor (PXR) by small molecules, qHTS assay (AID 1346984). Further: nearly all actives have a fitted effect of over 40% in size. In outline: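 Luminescence readout: luciferase signal after One-Glo (30 min, room temperature), following 3 h at 37C with 3uM final Luciferin-IPA P450 substrate. Cells were DPX-2 (HepG2, PXR/CYP3A4-luc co-transfected) dosed for 24 h.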

Experiment [9] has the same target. Kind of experiment: Human pregnane X receptor (PXR) activation by small molecules, qHTS assay (AID 1346985). Further: nearly all actives have a fitted effect of over 40% in size. The procedure, abridged:
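DPX-2 cells (HepG2 co-transfected with a PXR response element and a CYP3A4-promoter luciferase construct) were seeded at 2,000 per well, rested 5 hr at 37C, then exposed to DMSO-dissolved compounds for 24 hr. Activation was read as luciferase luminescence.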

In experiment [10] the target is Cytochrome P450 2D6 (Homo sapiens) (UniProt P10635). Kind of experiment: Cytochrome P450 Family 2 Subfamily D Member 6 (CYP2D6) small molecule antagonists: luciferase reporter qHTS assay (AID 1671196). Further: nearly all actives have a fitted effect of over 50% in size. Further: potency means the concentration at half of the fitted maximal effect. In outline: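 Read-out is luminescence from luciferin formed by CYP2D6 turnover of a proluciferin substrate, recorded as relative luminescence units. Reactions ran 1 h at room temperature after NADPH regeneration solution was added.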
Background: A reporter such as luciferase makes a cellular process visible.

For experiment [11], the target named is Cytochrome P450 2C19 (Homo sapiens) (UniProt P33261). The experiment can be described thus: Cytochrome P450 Family 2 Subfamily C Member 19 (CYP2C19) small molecule antagonists: luciferase reporter qHTS assay (AID 1671197). Further: nearly all actives have a fitted effect of over 65% in size. Further: potency means the concentration at half of the fitted maximal effect. In outline: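 Enzyme-substrate mix with proluciferin substrate (P450-Glo CYP2C19 system) preincubated with compounds 10 min at room temperature; NADPH regeneration solution added, 37C for 1 h; detection reagent stops reaction, luminescence read after 20 min. Ketoconazole positive control.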

The target of experiment [12] is Cytochrome P450 2C9 (Homo sapiens) (UniProt P11712). Kind of experiment: Cytochrome P450 Family 2 Subfamily C Member 9 (CYP2C9) small molecule antagonists: luciferase reporter qHTS assay (AID 1671198). Further: nearly all actives have a fitted effect of over 50% in size. Further: potency means the concentration at half of the fitted maximal effect. In outline:
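Enzyme-substrate mix preincubated with compound 10 min at room temperature; reaction started with NADPH regeneration solution, 1 h 37C. Luminescent luciferin product read after 20 min detection reagent.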

The target in experiment [13] is Cytochrome P450 1A2 (Homo sapiens) (UniProt P05177). The experiment can be described thus: Cytochrome P450 Family 1 Subfamily A Member 2 (CYP1A2) small molecule antagonists: luciferase reporter qHTS assay (AID 1671199). Further: nearly all actives have a fitted effect of over 50% in size. Further: potency means the concentration at half of the fitted maximal effect. The procedure, abridged: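 P450-Glo CYP1A2, 1536-well qHTS: enzyme/proluciferin substrate + cpd (DMSO), 10 min RT; NADPH regen, 1 h RT; detection reagent, 20 min; luminescence, RLU.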

Experiment [14] addresses Voltage-gated inwardly rectifying potassium channel KCNH2 (Homo sapiens) (UniProt Q12809). Kind of experiment: Human Ether-a-go-go-Related Gene (hERG) channel small molecule antagonists: fluorescence cell-based qHTS assay (AID 1671200). The procedure, abridged:
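First, 1000 cells per well are seeded and cultured overnight at 37 C. Next, FluxOR II dye is loaded for 1 h at room temperature, protected from light. After 10 more minutes, stimulus is added and fluorescence is read.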

Experiment [15] addresses Cytochrome P450 3A4 (Homo sapiens) (UniProt P08684). Kind of experiment: Cytochrome P450 Family 3 Subfamily A Member 4 (CYP3A4) small molecule antagonists: luciferase reporter qHTS assay (AID 1671201). The procedure, abridged: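 Enzyme and proluciferin substrate are mixed with test chemicals for 10 min, then NADPH regeneration system drives turnover for 1 h at room temperature. A detection reagent halts the reaction; luminescence after 20 min gives relative activity.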

Each structure is given as a SMILES string. “And” between values parts separate entries of the source, which are not always exact repeats. Identical values can stand only once. Records with an inconclusive call do not appear. Some compounds were tested as several samples or in several runs, with calls that do not always agree. The source made the active and inactive calls. The call rests on the fitted dose curve; in most records, active means well fitted curve in the direction sought with a large enough effect in the repeat runs; inconclusive means weak or mixed curves; inactive means no such curve, though single readings can be large; an effect the other way counts as inactive or inconclusive.
On the % scale 0 is the no-effect control and ±100 the full control effect.

Sequence of Cytochrome P450 2C9 (Homo sapiens) (P11712 whole entry, looked up): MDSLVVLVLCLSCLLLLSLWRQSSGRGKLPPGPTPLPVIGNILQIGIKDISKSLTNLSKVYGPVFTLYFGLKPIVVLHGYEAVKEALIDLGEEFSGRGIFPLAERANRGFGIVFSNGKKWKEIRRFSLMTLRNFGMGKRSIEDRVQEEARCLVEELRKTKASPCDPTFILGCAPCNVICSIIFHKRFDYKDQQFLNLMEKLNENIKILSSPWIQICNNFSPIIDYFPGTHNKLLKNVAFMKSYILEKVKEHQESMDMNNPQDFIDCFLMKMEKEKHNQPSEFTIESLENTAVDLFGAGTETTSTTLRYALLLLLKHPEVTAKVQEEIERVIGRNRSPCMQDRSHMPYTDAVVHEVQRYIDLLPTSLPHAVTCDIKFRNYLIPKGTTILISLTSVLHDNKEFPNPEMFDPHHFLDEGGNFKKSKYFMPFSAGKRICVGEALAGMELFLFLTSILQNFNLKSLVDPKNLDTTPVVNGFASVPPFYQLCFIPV
Sequence of Cytochrome P450 3A4 (Homo sapiens) (P08684 whole entry, looked up): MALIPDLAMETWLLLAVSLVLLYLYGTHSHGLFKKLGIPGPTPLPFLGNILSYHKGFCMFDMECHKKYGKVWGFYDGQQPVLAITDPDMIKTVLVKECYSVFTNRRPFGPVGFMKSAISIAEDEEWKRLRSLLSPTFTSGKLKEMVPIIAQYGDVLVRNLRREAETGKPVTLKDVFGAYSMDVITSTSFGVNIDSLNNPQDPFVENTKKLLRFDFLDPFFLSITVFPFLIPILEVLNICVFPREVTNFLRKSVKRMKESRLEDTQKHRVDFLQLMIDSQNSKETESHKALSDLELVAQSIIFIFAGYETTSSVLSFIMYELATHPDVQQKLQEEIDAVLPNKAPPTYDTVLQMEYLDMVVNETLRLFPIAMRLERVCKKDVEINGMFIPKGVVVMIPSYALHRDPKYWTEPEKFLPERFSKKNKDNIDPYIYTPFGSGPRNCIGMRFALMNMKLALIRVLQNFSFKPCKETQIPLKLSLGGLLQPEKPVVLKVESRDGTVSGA
Sequence of Cytochrome P450 2C19 (Homo sapiens) (P33261 whole entry, looked up): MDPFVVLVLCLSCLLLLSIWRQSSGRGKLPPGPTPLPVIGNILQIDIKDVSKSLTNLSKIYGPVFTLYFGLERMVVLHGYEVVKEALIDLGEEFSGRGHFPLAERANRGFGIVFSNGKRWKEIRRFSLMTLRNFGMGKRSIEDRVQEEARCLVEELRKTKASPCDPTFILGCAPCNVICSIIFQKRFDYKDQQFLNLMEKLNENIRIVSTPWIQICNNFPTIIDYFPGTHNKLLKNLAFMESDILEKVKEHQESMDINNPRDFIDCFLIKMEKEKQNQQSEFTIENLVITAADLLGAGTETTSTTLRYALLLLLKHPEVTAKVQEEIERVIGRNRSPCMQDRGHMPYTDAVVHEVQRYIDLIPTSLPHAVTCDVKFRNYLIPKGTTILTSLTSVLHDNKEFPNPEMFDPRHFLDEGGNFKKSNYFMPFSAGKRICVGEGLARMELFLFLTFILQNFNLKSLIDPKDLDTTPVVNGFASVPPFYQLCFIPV
Sequence of Nuclear receptor subfamily 1 group I member 2 (Homo sapiens) (O75469 whole entry, looked up): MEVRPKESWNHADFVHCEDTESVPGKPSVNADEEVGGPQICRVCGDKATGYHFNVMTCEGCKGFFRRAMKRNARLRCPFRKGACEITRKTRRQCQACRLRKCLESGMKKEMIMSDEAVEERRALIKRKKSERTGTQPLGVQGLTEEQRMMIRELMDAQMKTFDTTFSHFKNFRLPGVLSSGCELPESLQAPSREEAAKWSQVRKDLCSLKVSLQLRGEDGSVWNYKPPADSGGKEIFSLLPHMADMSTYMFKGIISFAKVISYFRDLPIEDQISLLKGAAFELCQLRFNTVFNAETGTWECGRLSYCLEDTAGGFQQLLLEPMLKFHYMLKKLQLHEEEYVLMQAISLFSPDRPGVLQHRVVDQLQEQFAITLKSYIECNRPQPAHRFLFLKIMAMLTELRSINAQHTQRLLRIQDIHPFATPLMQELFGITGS
Sequence of Nuclear receptor subfamily 1 group I member 2 (Rattus norvegicus) (Q9R1A7 whole entry, looked up): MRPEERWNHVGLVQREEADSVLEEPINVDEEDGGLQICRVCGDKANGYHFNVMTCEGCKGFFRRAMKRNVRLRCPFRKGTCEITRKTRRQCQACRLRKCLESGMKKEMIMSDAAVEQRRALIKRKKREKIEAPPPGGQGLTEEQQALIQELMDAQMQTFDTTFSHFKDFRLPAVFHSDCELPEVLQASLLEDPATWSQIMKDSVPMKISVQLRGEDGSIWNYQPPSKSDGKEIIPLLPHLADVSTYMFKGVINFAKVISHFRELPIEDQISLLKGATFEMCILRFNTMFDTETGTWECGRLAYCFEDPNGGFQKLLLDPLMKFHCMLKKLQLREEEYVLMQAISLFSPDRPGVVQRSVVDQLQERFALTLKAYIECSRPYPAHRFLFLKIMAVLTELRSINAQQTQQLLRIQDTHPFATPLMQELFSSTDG
Sequence of Voltage-gated inwardly rectifying potassium channel KCNH2 (Homo sapiens) (Q12809 whole entry, looked up): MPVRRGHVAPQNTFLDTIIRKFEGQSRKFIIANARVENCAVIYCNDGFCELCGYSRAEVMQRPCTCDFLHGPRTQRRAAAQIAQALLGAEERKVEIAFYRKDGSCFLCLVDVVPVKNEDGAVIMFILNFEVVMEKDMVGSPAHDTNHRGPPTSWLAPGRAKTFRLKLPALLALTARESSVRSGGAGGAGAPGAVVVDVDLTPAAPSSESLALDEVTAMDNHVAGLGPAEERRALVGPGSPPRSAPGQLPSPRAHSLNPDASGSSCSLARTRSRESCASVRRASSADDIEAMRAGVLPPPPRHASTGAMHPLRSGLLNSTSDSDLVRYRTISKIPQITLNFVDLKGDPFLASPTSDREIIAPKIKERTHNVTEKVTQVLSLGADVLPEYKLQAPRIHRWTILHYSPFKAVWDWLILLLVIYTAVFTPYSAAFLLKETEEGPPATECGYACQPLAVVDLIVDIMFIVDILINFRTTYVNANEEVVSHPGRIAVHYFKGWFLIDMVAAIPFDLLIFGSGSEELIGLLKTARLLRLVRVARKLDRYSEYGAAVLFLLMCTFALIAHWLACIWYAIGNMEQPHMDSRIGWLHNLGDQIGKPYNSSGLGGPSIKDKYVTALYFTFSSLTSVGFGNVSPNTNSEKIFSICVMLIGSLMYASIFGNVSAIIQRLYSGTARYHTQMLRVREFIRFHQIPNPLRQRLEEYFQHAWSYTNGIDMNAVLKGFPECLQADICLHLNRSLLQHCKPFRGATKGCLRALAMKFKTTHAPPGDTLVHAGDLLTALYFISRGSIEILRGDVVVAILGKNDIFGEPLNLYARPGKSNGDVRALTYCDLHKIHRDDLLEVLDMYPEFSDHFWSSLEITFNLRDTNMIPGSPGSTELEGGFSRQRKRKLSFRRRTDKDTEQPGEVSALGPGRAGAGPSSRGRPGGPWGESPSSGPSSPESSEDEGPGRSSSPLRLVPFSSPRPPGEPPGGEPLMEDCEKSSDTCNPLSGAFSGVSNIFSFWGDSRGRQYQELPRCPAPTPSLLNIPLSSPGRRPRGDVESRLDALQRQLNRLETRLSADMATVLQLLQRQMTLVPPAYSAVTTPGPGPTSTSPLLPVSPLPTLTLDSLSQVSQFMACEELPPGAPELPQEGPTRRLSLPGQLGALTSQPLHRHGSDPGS
Sequence of Cytochrome P450 2D6 (Homo sapiens) (P10635 whole entry, looked up): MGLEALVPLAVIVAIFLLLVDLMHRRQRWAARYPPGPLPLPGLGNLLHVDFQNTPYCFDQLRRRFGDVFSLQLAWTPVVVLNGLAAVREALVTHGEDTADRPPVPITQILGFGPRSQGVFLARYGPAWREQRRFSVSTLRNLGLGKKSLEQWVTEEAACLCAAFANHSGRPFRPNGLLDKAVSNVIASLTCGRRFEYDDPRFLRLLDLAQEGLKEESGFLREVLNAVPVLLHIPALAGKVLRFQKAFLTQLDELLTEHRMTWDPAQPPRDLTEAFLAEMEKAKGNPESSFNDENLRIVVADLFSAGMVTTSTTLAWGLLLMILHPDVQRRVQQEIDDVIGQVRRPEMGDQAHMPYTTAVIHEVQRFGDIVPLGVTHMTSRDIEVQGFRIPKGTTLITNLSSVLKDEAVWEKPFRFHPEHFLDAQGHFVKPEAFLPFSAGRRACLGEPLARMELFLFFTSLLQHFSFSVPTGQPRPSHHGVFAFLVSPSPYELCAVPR
Sequence of Cytochrome P450 1A2 (Homo sapiens) (P05177 whole entry, looked up): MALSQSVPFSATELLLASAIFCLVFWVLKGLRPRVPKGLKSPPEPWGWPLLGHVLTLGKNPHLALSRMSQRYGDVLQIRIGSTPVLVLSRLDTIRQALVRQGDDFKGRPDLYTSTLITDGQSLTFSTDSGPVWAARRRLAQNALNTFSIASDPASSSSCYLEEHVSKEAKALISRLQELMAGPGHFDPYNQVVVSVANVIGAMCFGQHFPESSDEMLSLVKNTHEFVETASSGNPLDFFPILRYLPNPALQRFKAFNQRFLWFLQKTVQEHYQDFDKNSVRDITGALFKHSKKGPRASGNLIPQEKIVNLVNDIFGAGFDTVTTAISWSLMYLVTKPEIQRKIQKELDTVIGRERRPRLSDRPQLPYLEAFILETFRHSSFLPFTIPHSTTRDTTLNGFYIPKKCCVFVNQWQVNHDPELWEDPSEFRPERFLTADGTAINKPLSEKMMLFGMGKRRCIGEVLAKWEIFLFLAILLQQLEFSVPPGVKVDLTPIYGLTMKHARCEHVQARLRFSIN

`NC(N)=O`: the Potency in experiment [1] is 14.1 µM (active) and inactive; in experiment [3] it was 5.15 µM (active) and inactive; in experiment [6], 9.16 µM (active) and inactive. In addition, the Potency entry in [2], in experiment [5], in experiment [9], in experiment [10], in experiment [11] and in experiment [12] was “inactive” in each case. Besides, the Potency result in experiment [13] and in experiment [15] was “inactive” each time. Also, the result in experiment [4], in experiment [8] and in [14] was inactive. In addition, the max activation in experiment [7] is -2.71% (inactive).
In the case of `O=c1cc[nH]c(=S)[nH]1`, the Potency entry in [1], in [3], in experiment [5], in [9], in experiment [10] and in experiment [15] was “inactive” in each case. Further, the Potency in experiment [2] is 30.8 µM (active) and inactive; in experiment [6], 61.5 µM (active) and inactive; in experiment [11] it was 28.5 µM (active) and inactive; in [12], 40.2 µM (active) and inactive; in experiment [13], 71.5 µM (active) and 36.7 µM (active) and 24.5 µM (active). For the same molecule, the max activation in experiment [7] is -8.7% (inactive). In addition, the outcome in experiment [8] and in experiment [14] was inactive.
Take `O=C(O)CS`: the Potency entry in [1], in [2], in experiment [5], in [6], in experiment [10] and in experiment [11] was “inactive” each time. Further, the Potency result in [12], in [13] and in [15] was “inactive” each time. Also, the Potency entry in experiment [3] was “inactive and 61.6 µM (active)”. Also, the outcome in experiment [4] and in experiment [14] was inactive.
`CCCC(CCC)C(=O)O`: the Potency result in experiment [1], in experiment [2], in experiment [3], in experiment [5], in experiment [6] and in [9] was “inactive” throughout. For the same molecule, the Potency result in experiment [10], in experiment [11] and in experiment [15] was “inactive” in each case. Also, the outcome in [4], in experiment [8] and in experiment [14] was inactive. For the same molecule, the max activation in [7] was 6.66% (inactive). For the same molecule, the Potency in experiment [12] is 79.6 µM (active) and inactive; in [13], 5.62 µM (active) and inactive.
Regarding `CCCC(O)C(CC)CO` (configuration not stated), the Potency result in [1], in experiment [2], in experiment [3], in [5], in experiment [6] and in [9] was “inactive” each time. Also, the Potency result in experiment [10], in experiment [11], in [12], in [13] and in [15] was “inactive” each time. Further, in [7], the max activation was -6.82% (inactive). Further, the outcome in experiment [8] and in [14] was inactive.
As to `NNC(=O)c1ccncc1`, the Potency entry in experiment [1], in experiment [2], in [3], in experiment [5] and in experiment [6] was “inactive” in each case. Moreover, the result in experiment [4] and in experiment [14] was inactive. The Potency in [10] was 40 µM (active) and inactive; in experiment [11] it was 15.9 µM (active) and 2.97 µM (active) and 17.4 µM (active); in experiment [12], 35.7 µM (active) and 13.3 µM (active); in experiment [13], 40 µM (active) and 26.5 µM (active) and 27.5 µM (active).
For the molecule `NC(=O)NC1NC(=O)NC1=O` (configuration not stated), the Potency result in experiment [1], in experiment [2], in experiment [3], in [5], in experiment [11] and in experiment [12] was “inactive” each time. For the same molecule, in [7], the max activation is -1.54% (inactive). Also, the Potency in experiment [10] was 35.2 µM (active) and inactive. The molecule was classed as inactive in experiment [14].
On to `CCC1(c2ccccc2)C(=O)NCNC1=O`, for which the Potency entry in experiment [1], in [2], in experiment [3], in experiment [5], in experiment [6] and in experiment [10] was “inactive” each time. Besides, the Potency entry in experiment [11], in [12], in [13] and in [15] was “inactive” throughout. Besides, in [14], the molecule was classed as inactive.
`CC(=O)NS(=O)(=O)c1ccc(N)cc1`: the Potency result in experiment [1], in experiment [2], in [3], in experiment [5], in experiment [6] and in experiment [10] was “inactive” throughout. The Potency result in experiment [11], in experiment [13] and in [15] was “inactive” in each case. Also, the result in experiment [14] was inactive.
On to `O=C1CN(/N=C/c2ccc([N+](=O)[O-])o2)C(=O)N1`, for which the Potency in experiment [1] was 27.2 µM (active) and 68.6 µM (active) and 26.6 µM (active); in [3], 60.9 µM (active) and 68.6 µM (active) and 33.5 µM (active); in experiment [5], 48.4 µM (active) and 61.1 µM (active) and 29.8 µM (active); in experiment [11] it was 79.4 µM (active) and inactive. Also, the Potency entry in [2], in [6], in experiment [9], in experiment [10], in experiment [12] and in experiment [13] was “inactive” throughout. The Potency result in experiment [15] was “inactive”. Moreover, the max activation in experiment [7] is -5.45% (inactive). In addition, the result in experiment [8] and in [14] was inactive.
Turning to `NC(N)=NC(=O)c1nc(Cl)c(N)nc1N`, the Potency result in [2], in experiment [3], in [5], in experiment [10], in experiment [11] and in experiment [12] was “inactive” throughout. In addition, the Potency result in [13] and in experiment [15] was “inactive” throughout. For the same molecule, the result in experiment [4] and in [14] was inactive. Also, the Potency in experiment [6] was 69 µM (active) and 50.4 µM (active) and inactive.
With `N=C(N)c1ccc(OCCCCCOc2ccc(C(=N)N)cc2)cc1`, the Potency entry in experiment [1], in experiment [2], in experiment [5], in experiment [11] and in experiment [13] was “inactive” throughout. The Potency was 54.2 µM (active) and inactive in [3]; 68.2 µM (active) and 32.8 µM (active) and inactive in [6].
Turning to `O=C1NC(=O)c2ccccc21`, the Potency entry in [1], in experiment [2], in [3], in experiment [5], in experiment [10] and in experiment [11] was “inactive” throughout. Moreover, the Potency result in experiment [12], in experiment [13] and in [15] was “inactive” each time. Besides, the Potency result in experiment [6] was “inactive and 31.4 µM (active)”. The molecule was called inactive in experiment [14].
Take `O=C(O)CCC(=O)O`: the Potency entry in [1], in experiment [2], in [3], in experiment [5], in experiment [6] and in experiment [9] was “inactive” each time. Also, the Potency entry in experiment [10], in experiment [11], in [12], in experiment [13] and in experiment [15] was “inactive” each time. Besides, in experiment [7], the max activation is -3.42% (inactive). For the same molecule, the molecule was classed as inactive in [8] and in [14].
Consider `Cc1cc(=O)[nH]c(=S)[nH]1`, for which the Potency result in [1], in experiment [2], in experiment [3], in [5], in [6] and in [9] was “inactive” throughout. The Potency result in experiment [10], in experiment [11], in [12], in experiment [13] and in experiment [15] was “inactive” each time. Besides, the max activation in experiment [7] is -8.17% (inactive). Moreover, the molecule was called inactive in [8] and in experiment [14].

The values above are taken from PubChem BioAssay (Tox21).
